In ChEMBL document CHEMBL3988442, “University of Dundee, Small-Polar-MMV Screening Library” (2021):
Out of some 48,000 compounds screened, about 13,000 (27%) showed an effect of 50% or more. The list shows a part of the results.

tested on: Wolbachia pipientis; assay: Anti-Wolbachia Cell-Based Screen; format: functional; set-up: scale not given: in the data most compounds retested in dose-response had high values; conditions: 5 µM

| Compound | Percent Effect [%] |
| --- | --- |
| c1cnc(-c2nc(CN3CCn4c(nnc4C4CC4)C3)cs2)nc1 | 13.95 |
| Nc1nc(CCC(=O)N2C[C@@H](CN3CCCC3)C[C@H](CO)C2)n[nH]1 | -12.43 |
| CCN1CCC2(CC1)CC(NC(=O)c1csnn1)c1ccccc1O2.O=C(O)C(F)(F)F (stereo not given) | -74.83 |
| Cc1nc(O)cc(CCNC(=O)c2ccc(CN3CCCCC3)cc2)n1 | 2.411 |
| COc1cccc(-c2noc(C3CCN(Cc4ccccc4C)C3)n2)c1.Cl (stereo not given) | 79.37 |
| Cc1ccnc(NC(=O)CCNC(=O)c2ccccc2Cl)c1 | 8.062 |
| CSCc1cc(F)ccc1CNCc1cccnc1 | 101.5 |
| Cc1nc(C)n(CC2CCCN(CC(=O)Nc3c(C)n[nH]c3C)C2)n1 (stereo not given) | -12.55 |
| CNS(=O)(=O)c1ccc(C(=O)NCCNc2ncccn2)cc1 | 1.025 |
| O=C(c1cccnc1N1CCOC(c2ccc(F)cc2)C1)N1CCCC1 (stereo not given) | 5.755 |
| COCCN1CCCn2cnc(CNC3CCCC3)c2C1.Cl.Cl | -22.39 |
| CCc1ccc(OCC(O)CN2CCN(S(C)(=O)=O)CC2)cc1 (stereo not given) | 13.83 |
| C[C@@H]1CN(CCOc2ccc(Cl)cc2)CC[C@@]1(O)C1CCOCC1 | 95.64 |
| CN(C(=O)Cc1coc(-c2ccccc2)n1)C1(C#N)CCC1 | 4.147 |
| CN1CCOC2(CCCN(C(=O)C3CCCCC3)C2)C1.O=C(O)C(F)(F)F (stereo not given) | -15.05 |
| CC(=O)c1c(O)ccnc1C(F)(F)F | -30.29 |
| CC(C)N(C)Cc1cncc2c1CCN(C(=O)c1ccc[nH]1)C2.Cl.Cl | -17.08 |
| CCC(CNS(=O)(=O)c1c[nH]cn1)Oc1ccccc1F (stereo not given) | -7.945 |
| CCc1csc(CCNC(=O)C2CC(=O)N(C(C)C)C2)n1 (stereo not given) | 2.498 |
| O=C(CCc1ccc(-n2cnnn2)cc1)Nc1ccncc1 | 118.2 |
| COc1cccc(N2CCN(C(=O)CCO)CC2=O)c1 | 0.6756 |
| CC(=O)N1CCO[C@@H]2CN(S(=O)(=O)C3CC3)C[C@@H]2C1 | 90.6 |
| Cc1cc(N2CCC(NC(=O)CCC3CCCO3)CC2)nc(C)n1 (stereo not given) | 7.946 |
| O=C(NCCCn1cccn1)C1(c2ccc(F)cc2)CC1 | -8.161 |
| Cc1csc(N(C)C(=O)C2CC(=O)N(c3ccccc3Cl)C2)n1 (stereo not given) | 9.936 |

| Compound | Percent Effect [%] |
| --- | --- |
| CCC(CO)N(Cc1ccco1)C(=O)c1sccc1NC(C)=O (stereo not given) | 21.44 |
| Cc1cc(NCCc2nc(C)cs2)nc(-c2cccnc2)n1 | 101.8 |
| CC(C)CC(O)C1CCN(C(=O)c2ccc(C(F)(F)F)nc2O)CC1 (stereo not given) | -33.24 |
| CCC1CCC(N(Cc2cc(=O)n(C)c(=O)n2C)C2CC2)CC1 (stereo not given) | -6.586 |
| Cc1cnc(C(=O)N2CCc3ncnc(-c4cnn(C)c4)c3CC2)cn1 | 103.6 |
| Cc1cccc(NC(=O)CN(C)C(=O)c2ccc(OC(C)C)nc2)n1 | 4.087 |
| CCOC(=O)[C@H]1[C@@H](O)C(=O)N(C)C12CCN(C(=O)CC(C)(C)C)CC2 | 89.62 |
| Cn1ccnc1-c1ccccc1C(=O)N1CCc2c(nc(N)[nH]c2=O)C1 | 1.911 |
| CCC(Nc1cccc(OC)c1)C(=O)N(CCOC)Cc1cnn(C)c1 (stereo not given) | -17.99 |
| Cc1ccc(C(=O)CN2C(=O)c3ccccc3CS2(=O)=O)c(C)c1 | -19.51 |
| CC(O)CN1CCN(C(=O)CCOc2ccccc2F)CC1 (stereo not given) | 109.3 |
| COCC(=O)N1CCC2(C1)c1ccccc1S(=O)(=O)N2CCC(C)C (stereo not given) | 110.5 |
| CC(C)NC(=O)c1ccc2c(c1)nc1n2CCN(c2ccccc2)C1 | 20.1 |
| COCCOc1ccc(NC(=O)N2CCOC(C(N)=O)C2)cc1F (stereo not given) | 100.1 |
| CN(C)C(=O)c1ccc2c(c1)N(C)C(CC(=O)NCCOCCO)CO2 (stereo not given) | 24 |
| CN1CCC(N2CC[C@@H]3[C@@H](CCC(=O)N3CCC3=CCCCC3)C2)CC1 | -18.13 |
| CN1CCC2(CC1)CN(CC1CC1)CC21CCNC1=O.O=C(O)C(F)(F)F.O=C(O)C(F)(F)F (stereo not given) | -40.68 |
| CN1CC(C(=O)NCCc2ccn(-c3ccc(F)cc3)n2)CC1=O (stereo not given) | -45.08 |
| Cc1ccc(CN2CCCC3(COCCN(Cc4c[nH]nn4)C3)C2)s1.O=C(O)C(F)(F)F.O=C(O)C(F)(F)F (stereo not given) | -11.68 |
| COc1ccc(CN(C)CC2(O)CCN(C(=O)c3cccn3C)C2)cc1 (stereo not given) | -15.88 |
| CN(Cc1cc(Br)cn1C)C(=O)Cc1cccnc1 | -0.2173 |
| NC(=O)CN1CCC(c2csc(Nc3cnccn3)n2)CC1 | 117.3 |
| CCc1noc(CS(=O)(=O)CC=C(C)C)n1 | -4.555 |
| Cc1cc(CN2CCCC(C)(CO)C2)ccc1F (stereo not given) | -2.653 |
| CSC(C)C(=O)N1CCN(CCO)CC1 (stereo not given) | -9.9 |
